Experimental data from PubChem BioAssay AID1159580 (chemical genetic matrix, 2015).
About 2,000 (36%) of roughly 5,500 compounds were called active. Inconclusive results (about 18%) are left out. Rule as the data show it: active = normalized growth mostly below about 0.91 (no sharp cut-off); inconclusive = no clear call, values can overlap the other calls; inactive = mostly above about 0.92. The list shows a part of the results.

Experiment: chemical genetic growth profiling, strain panel (AID 1159580);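 also: tested at 20 µM; growth read once vehicle control cultures reached saturation at 30 °C; 1 = growth at the plate median or of vehicle wells; lower values mean less growth of the strain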
Details: S. cerevisiae deletion strains, growth OD

Measured: normalized growth

COc1cc([C@@H]2c3cc4c(c(O)c3C[C@H]3COC(=O)[C@@H]32)OCO4)cc(OC)c1OC
inactive: locus YAL013W, strain DEP1, active compounds read low 0.986 | locus YAL021C, strain ccr4, active compounds read low 0.995 | locus YAL026C, strain drs2, active compounds read low 0.992 | locus YAL030W, strain snc1, active compounds read low 0.986 | locus YBL061C, strain skt5, active compounds read low 0.994 | locus YBR009C, strain hhf1, active compounds read low 0.993 | locus YBR021W, strain FUR4, active compounds read low 1 | locus YBR023C, strain chs3, active compounds read low 0.999 | locus YBR171W, strain sec66, active compounds read low 0.971 | locus YBR229C, strain ROT2, active compounds read low 0.985 | locus YBR231C, strain swc5, active compounds read low 0.977 | locus YBR279W, strain paf1, active compounds read low 0.994 | locus YCL011C, strain gbp2, active compounds read low 0.996 | locus YCL016C, strain dcc1, active compounds read low 1 | locus YCL029C, strain bik1, active compounds read low 0.978 | locus YCL069W, strain vba3, active compounds read low 1 | locus YCR088W, strain abp1, active compounds read low 0.984 | locus YDL005C, strain med2, active compounds read low 0.979 | locus YDL035C, strain GPR1, active compounds read low 0.981 | locus YDL040C, strain nat1, active compounds read low 0.994 | locus YDL074C, strain BRE1, active compounds read low 1.05 | locus YDL101C, strain DUN1, active compounds read low 0.985 | locus YDL134C, strain PPH21, active compounds read low 0.997 | locus YDL185W, strain tfp1, active compounds read low 0.959 | locus YDL192W, strain arf1, active compounds read low 0.972 | locus YDR001C, strain nth1, active compounds read low 0.988 | locus YDR069C, strain doa4, active compounds read low 0.981 | locus YDR101C, strain arx1, active compounds read low 0.995 | locus YDR137W, strain rgp1, active compounds read low 0.993 | locus YDR150W, strain NUM1, active compounds read low 0.973 | locus YDR159W, strain sac3, active compounds read low 0.967 | locus YDR162C, strain NBP2, active compounds read low 0.998 | locus YDR195W, strain ref2 0.93 | locus YDR297W, strain sur2, active compounds read low 0.976 | locus YDR318W, strain mcm21, active compounds read low 0.986 | locus YDR334W, strain swr1, active compounds read low 0.987 | locus YDR335W, strain msn5, active compounds read low 1 | locus YDR388W, active compounds read low 0.991 | locus YDR392W, strain spt3, active compounds read low 0.924 | locus YDR502C, strain sam2, active compounds read low 0.983 | locus YEL003W, strain gim4, active compounds read low 0.983 | locus YEL037C, strain rad23, active compounds read low 0.993 | locus YEL061C, strain CIN8 (second series), active compounds read low 1 | locus YEL061C, strain CIN8, active compounds read low 0.99 | locus YER015W, strain faa2, active compounds read low 1 | locus YER016W, strain bim1, active compounds read low 0.979 | locus YER110C, active compounds read low 0.971 | locus YER111C, strain swi4, active compounds read low 0.989 | locus YER155C, strain BEM2 (second series), active compounds read low 0.96 | locus YER155C, strain BEM2, active compounds read low 0.994 | locus YER167W, strain BCK2, active compounds read low 0.976 | locus YFR010W, strain ubp6, active compounds read low 0.995 | locus YGL078C, strain dbp3, active compounds read low 0.986 | locus YGL086W, strain mad1, active compounds read low 0.982 | locus YGL167C, strain pmr1, active compounds read low 0.991 | locus YGL173C, strain kem1, active compounds read low 0.98 | locus YGL227W, strain vid30, active compounds read low 0.983 | locus YGL240W, strain doc1, active compounds read low 0.961 | locus YGL248W, strain PDE1, active compounds read low 0.988 | locus YGL253W, strain hxk2, active compounds read low 0.994 | locus YGR078C, strain PAC10, active compounds read low 1.03 | locus YGR135W, strain pre9, active compounds read low 1.02 | locus YGR229C, strain SMI1, active compounds read low 1.05 | locus YGR252W, strain gcn5, active compounds read low 1.04 | locus YHR013C, strain ard1, active compounds read low 1 | locus YHR027C, strain rpn1, active compounds read low 0.976 | locus YHR030C, strain SLT2, active compounds read low 0.979 | locus YHR079C, strain IRE1 (second series), active compounds read low 0.983 | locus YHR094C, strain hxt1, active compounds read low 0.974 | locus YHR129C, strain ARP1, active compounds read low 0.993 | locus YHR142W, strain chs7, active compounds read low 1.02 | locus YHR200W, strain rpn10, active compounds read low 0.975 | locus YIL066C, strain RNR3, active compounds read low 0.983 | locus YIL073C, strain SPO22, active compounds read low 0.923 | locus YIL125W, strain kgd1, active compounds read low 0.986 | locus YIR030C, strain dcg1, active compounds read low 0.982 | locus YJL092W, strain hpr5, active compounds read low 0.999 | locus YJL095W, strain BCK1 (second series), active compounds read low 0.987 | locus YJL095W, strain BCK1, active compounds read low 1.05 | locus YJL115W, strain asf1, active compounds read low 0.987 | locus YJL129C, strain trk1, active compounds read low 0.962 | locus YJL134W, strain LCB3, active compounds read low 0.982 | locus YJL154C, strain vps35, active compounds read low 0.987 | locus YJL164C, strain tpk1, active compounds read low 1 | locus YJL166W, strain qcr8, active compounds read low 0.995 | locus YJL168C, strain set2, active compounds read low 0.985 | locus YJL187C, strain SWE1 (second series), active compounds read low 1.01 | locus YJL187C, strain SWE1, active compounds read low 0.983
